Laboratory results: PubChem BioAssay (NCI)
This is part of a sample that, as a whole, favours compounds with a hit. Of some 83,000 tested, about 20% had one in any assay.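 Single-dose data. Exposure time 48 hours. Values below 10 considered active.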 The source made the active and inactive calls.

Assays:
Experiment in all cases: NCI-60 one-dose screen, 48 h (100 = growth as untreated, 0 = no growth, -100 = all killed)
Details in all cases: 10 µM unless noted
[1] = test system: SR leukemia
[2] = test system: RPMI-8226 leukemia
[3] = test system: OVCAR-8 ovarian
[4] = test system: OVCAR-5 ovarian
[5] = test system: OVCAR-4 ovarian
[6] = test system: SK-OV-3 ovarian
[7] = test system: IGROV1 ovarian
[8] = test system: OVCAR-3 ovarian
[9] = test system: HS 578T breast
[10] = test system: NCI/ADR-RES ovarian
[11] = test system: T-47D breast
[12] = test system: BT-549 breast
[13] = test system: MDA-MB-435 melanoma
[14] = test system: SW-620 colon
[15] = test system: MCF7 breast
[16] = test system: HCT-116 colon
[17] = test system: HCC-2998 colon
[18] = test system: KM12 colon

Measured: growth

CS(=O)(=O)c1cccc(Nc2ncc3cc(-c4ccccc4Cl)ccc3n2)c1
inactive: [3] 11.3% | [4] 32.2% | [5] 39% | [8] 22.1% | [11] 11.1% | [12] 10.3% | [14] 15.7% | [15] 21.4% | [17] 33.3% | [18] 21.5%
active: [1] 0.145% | [2] 1.72% | [6] -2.26% | [7] 4.09% | [9] 3.45% | [10] -1.15% | [13] -28.3% | [16] -5.46%

Nc1nc(=O)n([C@H]2CC=C(CO)O2)cc1F
inactive: [1] 86.1% | [2] 101% | [3] 99.7% | [4] 89.3% | [5] 107% | [6] 101% | [7] 95.2% | [8] 104% | [9] 83.6% | [10] 104% | [11] 98.6% | [12] 114% | [13] 97.8% | [14] 90.5% | [15] 95.8% | [16] 108% | [17] 104% | [18] 103%

Cc1nc2c(c(-c3ccccc3)n1)Cc1c(ccc3ccccc13)O2
inactive: [1] 107% | [2] 87% | [3] 95.1% | [4] 93.1% | [5] 99.4% | [6] 96.4% | [7] 118% | [8] 99.1% | [9] 83.3% | [10] 98% | [11] 84.6% | [12] 90% | [13] 119% | [14] 96.4% | [15] 89.1% | [16] 90.6% | [17] 111% | [18] 89.1%

Cc1cc(C(=O)Nc2cc(Nc3ncccc3-c3ncnc4nc[nH]c34)ccc2F)cc(C(C)(C)C#N)c1
inactive: [1] 32.1% | [2] 24% | [3] 39.9% | [4] 30.3% | [5] 53.2% | [6] 87% | [8] 52.1% | [9] 44.6% | [10] 49.9% | [11] 47% | [12] 54.5% | [13] 33.2% | [14] 34.3% | [15] 62.4% | [16] 14.1% | [17] 35.3% | [18] 35.9%
active: [7] 3.72%

COCCn1cc(-c2nc(-c3cc4cccnc4n3C)cs2)c2cc(OC)ccc21
inactive: [1] 31% | [2] 41% | [3] 48.9% | [4] 37.5% | [6] 50% | [7] 28.4% | [9] 56.8% | [10] 45.9% | [12] 27% | [13] 89.6% | [14] 77.1% | [16] 46.1%
active: [5] 8.84% | [8] 6.53% | [11] -15.9% | [15] 2.86% | [18] 6.09%

CC1(C)CC[C@]2(CO)CC[C@]3(C)C(=CC[C@@H]4[C@@]5(C)CCNCC(C)(C)[C@@H]5CC[C@]43C)[C@@H]2C1
inactive: [3] 87.4% | [4] 81.8% | [5] 81% | [6] 95.4% | [7] 95% | [8] 89.5% | [9] 96.7% | [10] 91.9% | [11] 56.3% | [12] 90.1% | [13] 41.6% | [14] 21% | [15] 38.6% | [16] 55.5% | [18] 34.7%
active: [1] -24.3% | [2] -26.1%

COc1ccc(-c2cc(-c3ccc(Cl)cc3)c(C#N)c(=O)n2CCCCC(=O)NO)cc1
inactive: [1] 40.3% | [2] 34% | [3] 53.9% | [4] 63.9% | [5] 74.9% | [6] 89.3% | [7] 69% | [8] 75% | [9] 87.8% | [10] 10.8% | [11] 83.2% | [12] 59.8% | [13] 91.1% | [14] 80% | [15] 76.7% | [16] 62.7% | [17] 84.3% | [18] 86.9%

COc1cc2nc3cc([N+](=O)[O-])ccc3c(NCCCNCCO)c2cc1OC
active: [1] -12.4% | [2] -1.84% | [3] -28.9% | [4] -15.2% | [5] -47.2% | [6] -59% | [7] -29.9% | [8] -44.6% | [9] -16.1% | [11] -30.1% | [12] -73.4% | [13] -100% | [14] -25% | [15] -28.5% | [16] -33.7% | [18] -33.6%
inactive: [10] 93.3%

COc1cc(CNC(=O)CCCC/C=C/C(C)C)ccc1OCc1cn(-c2cccc([N+](=O)[O-])c2)nn1
inactive: [1] 78.4% | [2] 65.9% | [3] 76.9% | [4] 107% | [5] 94.2% | [6] 93.6% | [7] 89.4% | [8] 105% | [9] 90.8% | [10] 81.8% | [11] 72.3% | [12] 96.3% | [13] 101% | [14] 97.4% | [15] 74.1% | [16] 42% | [18] 91.2%

COc1ccccc1-c1nc2ccc3[nH]ncc3c2c2c1CCCC2
inactive: [1] 29.1% | [2] 68.6% | [3] 81.2% | [4] 103% | [5] 85.6% | [6] 80.5% | [7] 58.9% | [8] 114% | [9] 44.8% | [10] 80.6% | [11] 74.2% | [12] 77.1% | [13] 64.4% | [14] 82.6% | [15] 68.7% | [16] 64.9% | [18] 31%

Cc1c(CC(=O)Nc2ccccc2)nnn1-c1ccccc1
inactive: [1] 103% | [2] 103% | [3] 105% | [4] 108% | [5] 115% | [6] 110% | [7] 106% | [8] 115% | [9] 102% | [10] 99.5% | [11] 101% | [12] 112% | [13] 115% | [14] 110% | [15] 99.6% | [16] 106% | [17] 102% | [18] 108%

COc1ccc2c(O)cc3c(c2c1)[C@H](CCl)CN3C(=O)c1cc2cc(NC(=O)CCN3CCOCC3)ccc2[se]1
inactive: [1] 52.5% | [2] 79.7%
active: [3] -98.1% | [4] -44.6% | [5] -25.4% | [6] -42% | [7] -60.1% | [8] -7.3% | [9] 5.52% | [10] -34.4% | [11] -21.4% | [12] -72.8% | [13] -67.5% | [14] -41.4% | [15] -48% | [16] -55.1% | [17] -88.3% | [18] -57.4%

Cc1cc2c(c(C)n1)CN(C(=O)Nc1nc(-c3cncs3)ccc1N)C2
inactive: [1] 95.3% | [2] 93.7% | [3] 92.3% | [4] 103% | [5] 96.7% | [6] 89% | [7] 92.6% | [8] 103% | [9] 104% | [10] 96.5% | [11] 90.5% | [12] 105% | [13] 102% | [14] 107% | [15] 89.3% | [16] 92.3% | [17] 107% | [18] 95.8%

CCOC(=O)/C(=C/c1ccc([N+](=O)[O-])cc1)C(=O)c1ccccc1
active: [1] 4.07% | [2] -13% | [12] 6.8% | [14] 6.12% | [16] -8.58%
inactive: [3] 41.5% | [4] 41.7% | [5] 76% | [6] 102% | [7] 42.5% | [8] 58.4% | [9] 33.2% | [10] 25.7% | [11] 41.9% | [13] 28.1% | [15] 22.7% | [17] 47.7% | [18] 29.5%

CCn1c2ccccc2c2cc(C(O)c3cccc4ncccc34)ccc21 (centres undefined)
active: [2] -2.06% | [8] 1.86% | [10] -53.2% | [12] -8.94% | [13] 0.201% | [16] 0.739% | [18] 8.55%
inactive: [1] 15.5% | [3] 20.8% | [4] 48.7% | [5] 45.4% | [6] 69.1% | [7] 19.1% | [9] 21.3% | [11] 59% | [14] 26.8% | [15] 15.5%

CC(Cc1cccc2ccccc12)C(N)=O (centres undefined)
inactive: [1] 101% | [2] 102% | [3] 108% | [4] 94.9% | [5] 107% | [6] 102% | [7] 96.8% | [8] 113% | [9] 99.2% | [10] 110% | [11] 105% | [12] 105% | [13] 98.9% | [14] 108% | [15] 93% | [16] 106% | [17] 106% | [18] 110%

C=C(C[n+]1ccccc1)[C@@H]1CC[C@]2(C(=O)OC)CC[C@]3(C)[C@H](CC[C@@H]4[C@@]5(C)CCC(=O)C(C)(C)[C@@H]5CC[C@]43C)[C@@H]12
inactive: [1] 84.8% | [2] 52.3% | [3] 90.3% | [4] 101% | [5] 55% | [6] 99% | [7] 64.2% | [8] 58.9% | [9] 87.9% | [10] 103% | [11] 81.4% | [12] 72.8% | [13] 77.6% | [14] 89% | [15] 82.9% | [16] 96.9% | [18] 78.4%
